FBPA coupling cs – inhibits coupling enzyme system, counter-screen for aldolase hits. activity change, negative = inhibition, % at 58.2 µM, hits read low. AID 2472. coupling enzyme system counterscreen, AmpLite Red fluorescence. 0.67% of 290,000 active; in the data active means activity change below about -30%
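Compounds tested against the coupling enzymes alone at 57.5 uM final; readout was AmpLite Red fluorescence (525/598 nm) after 20 min at RT.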
Sfp PPTase inh – Sfp phosphopantetheinyl transferase inhibition. Q9F4F7. Biochemical Sfp PPTase activity, qHTS. Potency, µM, for the others: largest response in the series, negative = inhibition, hits mostly inhibitors. 3.5% of 310,000 active. AID 1490;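 further: the enzyme is Sfp with the accession as filed and its product quenches rhodamine fluorescence; potency means the concentration at half of the fitted maximal effect; 0% = enzyme reaction without inhibitor and -100% = no enzyme wells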
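Fluorescence-quenching assay: 15 nM Sfp-PPTase preincubated 15 min at room temperature with compound, then 5 uM rhodamine-CoA and 12.5 uM BHQ-2-labelled YbbR peptide added. Fluorescence (ex 525/em 598 nm) read at start and after 30 min; difference gives rate.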
G9a inh – blocks human histone lysine methyltransferase G9a; Q96KQ7; G9a H3K9 monomethylation, AlphaScreen, 2 h; Potency, µM (series often up to 102 µM), for inactives: at the top dose activity, negative = inhibition, most hits filed as inhibitors; 8.8% of 350,000 active; AID 504332; further: potency means the concentration at half of the fitted maximal effect; nearly all actives have a fitted effect of over 75% in size
Target sequence (Q96KQ7 913-1193 limits assumed): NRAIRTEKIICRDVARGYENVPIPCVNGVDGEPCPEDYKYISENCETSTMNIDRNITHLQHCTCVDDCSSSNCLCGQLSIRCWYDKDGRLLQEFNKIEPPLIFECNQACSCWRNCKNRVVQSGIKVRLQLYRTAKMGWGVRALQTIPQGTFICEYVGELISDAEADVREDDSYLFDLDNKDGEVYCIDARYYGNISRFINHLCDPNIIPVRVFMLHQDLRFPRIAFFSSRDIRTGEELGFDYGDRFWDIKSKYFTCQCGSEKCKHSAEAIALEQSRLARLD
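G9a (20 nM) preincubated 15 min RT with compounds, then 500 nM biotinylated H3K9 peptide and 20 uM SAM added; 2 h RT reaction. Monomethyl-H3K9 product detected by AlphaScreen with anti-H3K9me1 antibody, streptavidin donor and anti-rabbit IgG acceptor beads.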
Tau ThT inhib – inhibitors of human tau fibril formation, thioflavin T binding | Potency, µM (series often up to 57.4 µM), without a hit: at the top dose activity, negative = inhibition, most hits filed as inhibitors | recombinant tau K18 P301L, heparin-induced fibrillization, ThT fluorescence | P10636 | 2.1% of 270,000 active; further: potency means the concentration at half of the fitted maximal effect; nearly all actives have a fitted effect of over 55% in size
Target sequence (P10636 561-689 P618L limits assumed): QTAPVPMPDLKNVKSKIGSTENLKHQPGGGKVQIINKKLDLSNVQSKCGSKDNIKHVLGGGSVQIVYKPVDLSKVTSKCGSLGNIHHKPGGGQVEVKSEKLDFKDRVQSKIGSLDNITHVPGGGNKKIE
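Fibril formation assay: tau K18 P301L at 15 uM with trace Alexa 594 label, heparin inducer 20 uM, pH 7 sodium acetate buffer, 37 C for 6 hr; endpoint ThT signal.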
Tau FP inhib – blocks human tau fibril formation measured by polarization; K18 P301L tau heparin fibrillization, Alexa594 FP, 6 h; P10636; Potency, µM (highest dose often 57.7 µM), for inactives: top-dose activity, negative = inhibition, most hits filed as inhibitors; 0.39% of 280,000 active; further: potency means the concentration at half of the fitted maximal effect; nearly all actives have a fitted effect of over 55% in size
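Human K18 P301L fragment (15 uM unlabeled plus 0.24 uM Alexa 594-labeled) in 100 mM sodium acetate pH 7 with compound, aggregation induced by 20 uM heparin for 6 hr at 37 C. ThT (30 uM) added for 1 hr, then Alexa 594 FP read.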
Tau fluor counter – counter-screen for tau fibril formation inhibitors; tau K18 P301L Alexa594 fluorescence, heparin fibrillization; Potency, µM (series often up to 57.7 µM), for inactives: at the highest dose activity change, negative = decrease; 0.93% of 280,000 active; further: potency means the concentration at half of the fitted maximal effect; nearly all actives have a fitted effect of over 55% in size
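Human tau K18 P301L (15 uM unlabeled, 0.24 uM Alexa 594-labeled) in 100 mM sodium acetate pH 7 with 20 uM heparin, 6 hr at 37 C. ThT 30 uM added, 1 hr ambient; Alexa 594 FP and total fluorescence read at 555/632 nm.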
Active calls of the source: *; ? = inconclusive; / = no result given; [ ] = dose if it differs, or a comment. This is a sample that favours compounds with a hit; in the whole collection about 11% have one here. Unless noted, the call rests on the fitted dose curve; in most records, active means well fitted curve in the direction sought with a large enough effect; inconclusive means small, poorly fitted or top-dose-only effect, or another doubt; inactive means no such curve, though single readings can be large; an effect the other way counts as inactive or inconclusive. Unless noted, on the % scale 0 is the no-effect control and ±100 the full control effect.

SMILES	FBPA coupling cs	Sfp PPTase inh	G9a inh	Tau ThT inhib	Tau FP inhib	Tau fluor counter
Cc1ccc(C(=O)NC(=S)Nc2ccccc2N2CCCC2)cc1[N+](=O)[O-]	-9	18µM*	2.8µM*	-15%	16%	?
Fc1cccc(Cl)c1CNn1cn[nH]c1=S	2	-4%	8.9µM*	-11%	-2%	-7%
CC(=O)c1cccc(NC2c3ncccc3C(=O)N2Cc2ccco2)c1 (stereo not drawn)	0	79µM*	50µM*	?	-3%	-12%
Cc1ccc(/C=N/Nc2nc3ccccc3s2)o1	-1	?	?	?	?	14µM*[quencher]
CC(C)(C)C(=O)Nc1ccc(S(=O)(=O)Nc2nccs2)cc1	3	1%	1%	/	/	/
Cc1ccnc(Nc2nc(-c3ccc(O)c(O)c3)cs2)c1	-3	50µM*	28µM*	/	/	/
CCCCNc1nc2sc3c(c2c(=O)n1-c1cccc(Cl)c1)CCN(C)C3	0	14%	?	-15%	-4%	-16%
COc1ccc2nc3oc(C(=O)N4CCN(c5cc(C)ccc5C)CC4)cc3cc2c1	/	/	-28%[59 µM]	?	-9%	?
Fc1ccc(/C=N/n2c(-c3cccs3)n[nH]c2=S)cc1	5	50µM*	1.1µM*	16%	6%	11%
O=C(CCc1ccccc1)NN1C(=O)C2C3C=CC(O3)C2C1=O (stereo not drawn)	4	10µM*	10µM*	13%	3%	8%
Cc1ccc(C(=O)CSc2ccccn2)cc1	5	50µM*	8.9µM*	-6%	-10%	-3%
COc1ccc(C(=O)OCCCc2cc3ccccc3c(=O)o2)cc1	/	/	7%[0.501 µM]	/	/	/
Cc1ccc(S(=O)(=O)N2CCCCC2C(=O)Nc2nncs2)cc1 (stereo not drawn)	-9	-22%	40µM*	?	?	-21%
COc1ccc(OC)c(NC(=O)Cn2cnc3ccc(S(=O)(=O)N4CCC(C)CC4)cc3c2=O)c1	/	/	-51%[59 µM]	4%	8%	?
O=c1cc(CN2CCN(Cc3ccccc3)CC2)c2cc(Cl)ccc2o1	2	11%	45µM*	-5%	4%	0%
COc1ccc(OC)c(NC(=O)c2c(NCc3ccc(N(C)C)cc3)sc3c2CCCC3)c1	/	/	13µM*	?	4%	?
COc1ccc2[nH]cc(CCNC(=O)c3ccc4ccccc4n3)c2c1	-16	9%	71µM*	/	/	/
O=C(NNC(=O)C1CCN(Cc2ccc(F)cc2Cl)CC1)Nc1ccc([N+](=O)[O-])cc1	4	10%	/	0%	0%	-9%
CC12CCC(c3n[nH]c(=S)nc31)C2(C)C (stereo not drawn)	0	?	8.9µM*	-12%	-15%	-13%
COC(=O)/C=C1/S/C(=N/N=C/c2ccco2)NC1=O	3	8%	/	?	1%	0%
Cc1ccc(-c2csc(=Nc3ccccc3)n2CCCO)cc1	/	/	16µM*	?	3%	?
O=C(NCCO)C1CCN(S(=O)(=O)c2ccc(F)cc2)CC1	1	3%	-1%[59 µM]	-9%	1%	-2%
Cc1ccc(/C=N/Nc2nc(C(C)(C)C)cs2)o1	-1	50µM*	10µM*	?	?	?
CC1Cc2cc(/C(O)=C3/C(=O)C(=O)N(CCCN(C)C)C3c3ccncc3)ccc2O1 (stereo not drawn)	3	18%	-6%[12.7 µM]	-4%	-2%	2%
COc1ccccc1N1CCN(S(=O)(=O)c2cc(C(=O)Nc3ccc(Oc4ccccc4)cc3)ccc2F)CC1	/	/	-18%[59 µM]	2%	?	?
CCOC(=O)c1cnc(NCc2ccc(OC)cc2OC)c2ccccc12	/	/	78%[59 µM]	-10%	?	?
Cc1cc2c(c(=O)o1)C1O[C@](c3ccsc3)(Cc3ccccc31)O2	-5	1%	?	/	/	/
Cc1[nH]cnc1CSCCN	2	7.1µM*	?	-2%	2%	1%
Cc1cc([C@](C)(N)C(=O)O)ccc1P(=O)(O)O	-1	-7%	/	-7%	4%	-2%
